# Inconclusive results are not listed. Unmarked numbers belong to inactive results. Active and inactive are the calls of the source. Calls come from the whole dose curve; as a rule, active = well fitted inhibition curve with a large enough effect; inconclusive = small, poorly fitted or top-dose-only effect; inactive = flat fitted curve, though single readings scatter.
# Test system: CP194
# Test: qHTS profiling for inhibitors of Plasmodium falciparum proliferation (AID 504749);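 note: 0% = DMSO vehicle and full inhibition = artemisinin control; nearly all actives have a fitted effect of over 60% in size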
# Settings: P. falciparum in erythrocytes, SYBR Green DNA, 72 h; series mostly up to 28.7 µM; activity, negative = inhibition: at the top concentration
# In short: (§1)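 P. falciparum-infected erythrocytes (0.3% parasitemia, 2.5% hematocrit) incubated with compound 72 h at 37 C, 5% CO2. Parasite DNA detected by SYBR Green after lysis, overnight at room temperature; normalised to 0.29 uM artemisinin and DMSO.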
row,Structure (SMILES),"activity, negative = inhibition"
1,C[N+]1([O-])[C@@H]2CC(OC(=O)[C@@H](CO)c3ccccc3)C[C@@H]1[C@H]1O[C@H]12 (some centres undefined),-11%
2,ClC1=C(Cl)C2(Cl)C3C4CC(C5OC45)C3C1(Cl)C2(Cl)Cl (centres undefined),-9.74%
3,CCNC[C@H](O)c1cccc(O)c1,0.711% [at 12.8 µM]

# Test system: CP201
# Test: as above
# Settings: P. falciparum in erythrocytes, SYBR Green DNA, 72 h; series mostly up to 28.7 µM; activity, negative = inhibition: at the top concentration
# In short: as §1
row,Structure (SMILES),"activity, negative = inhibition"
1,C[N+]1([O-])[C@@H]2CC(OC(=O)[C@@H](CO)c3ccccc3)C[C@@H]1[C@H]1O[C@H]12 (some centres undefined),1.24%
2,ClC1=C(Cl)C2(Cl)C3C4CC(C5OC45)C3C1(Cl)C2(Cl)Cl (centres undefined),-5.51%
3,CCNC[C@H](O)c1cccc(O)c1,-0.844% [at 12.8 µM]

# Test system: CP211
# Test: as above
# Settings: P. falciparum in erythrocytes, SYBR Green DNA, 72 h; series mostly up to 28.7 µM; activity, negative = inhibition: at the top concentration
# In short: as §1
row,Structure (SMILES),"activity, negative = inhibition"
1,C[N+]1([O-])[C@@H]2CC(OC(=O)[C@@H](CO)c3ccccc3)C[C@@H]1[C@H]1O[C@H]12 (some centres undefined),-0.817%
2,ClC1=C(Cl)C2(Cl)C3C4CC(C5OC45)C3C1(Cl)C2(Cl)Cl (centres undefined),-0.41%
3,CCNC[C@H](O)c1cccc(O)c1,-0.653% [at 12.8 µM]

# Test system: CP217
# Test: as above
# Settings: P. falciparum in erythrocytes, SYBR Green DNA, 72 h; series mostly up to 28.7 µM; activity, negative = inhibition: at the top concentration
# In short: as §1
Structure (SMILES),Potency,"activity, negative = inhibition"
C[N+]1([O-])[C@@H]2CC(OC(=O)[C@@H](CO)c3ccccc3)C[C@@H]1[C@H]1O[C@H]12 (some centres undefined),inactive,
ClC1=C(Cl)C2(Cl)C3C4CC(C5OC45)C3C1(Cl)C2(Cl)Cl (centres undefined),,-27.8%
CCNC[C@H](O)c1cccc(O)c1,,1.53% [at 12.8 µM]

# Test system: CP237
# Test: as above
# Settings: P. falciparum in erythrocytes, SYBR Green DNA, 72 h; series mostly up to 28.7 µM; activity, negative = inhibition: at the top concentration
# In short: as §1
Structure (SMILES),Potency,"activity, negative = inhibition"
C[N+]1([O-])[C@@H]2CC(OC(=O)[C@@H](CO)c3ccccc3)C[C@@H]1[C@H]1O[C@H]12 (some centres undefined),inactive,
ClC1=C(Cl)C2(Cl)C3C4CC(C5OC45)C3C1(Cl)C2(Cl)Cl (centres undefined),,-20.7%
CCNC[C@H](O)c1cccc(O)c1,,0.229% [at 12.8 µM]

# Test system: CP238
# Test: as above
# Settings: P. falciparum in erythrocytes, SYBR Green DNA, 72 h; series mostly up to 28.7 µM; activity, negative = inhibition: at the top concentration
# In short: as §1
Structure (SMILES),Potency,"activity, negative = inhibition"
C[N+]1([O-])[C@@H]2CC(OC(=O)[C@@H](CO)c3ccccc3)C[C@@H]1[C@H]1O[C@H]12 (some centres undefined),inactive,
ClC1=C(Cl)C2(Cl)C3C4CC(C5OC45)C3C1(Cl)C2(Cl)Cl (centres undefined),,-16%
CCNC[C@H](O)c1cccc(O)c1,,-0.182% [at 12.8 µM]

# Test system: CP247
# Test: as above
# Settings: P. falciparum in erythrocytes, SYBR Green DNA, 72 h; series mostly up to 28.7 µM; activity, negative = inhibition: at the top concentration
# In short: as §1
Structure (SMILES),Potency,"activity, negative = inhibition"
C[N+]1([O-])[C@@H]2CC(OC(=O)[C@@H](CO)c3ccccc3)C[C@@H]1[C@H]1O[C@H]12 (some centres undefined),inactive,
ClC1=C(Cl)C2(Cl)C3C4CC(C5OC45)C3C1(Cl)C2(Cl)Cl (centres undefined),,-11.6%
CCNC[C@H](O)c1cccc(O)c1,,8.46% [at 12.8 µM]

# Test system: CP250
# Test: as above
# Settings: P. falciparum in erythrocytes, SYBR Green DNA, 72 h; series mostly up to 12.8 µM; activity, negative = inhibition: at the top concentration
# In short: as §1
Structure (SMILES),Potency,"activity, negative = inhibition"
C[N+]1([O-])[C@@H]2CC(OC(=O)[C@@H](CO)c3ccccc3)C[C@@H]1[C@H]1O[C@H]12 (some centres undefined),inactive,
ClC1=C(Cl)C2(Cl)C3C4CC(C5OC45)C3C1(Cl)C2(Cl)Cl (centres undefined),,-9.26% [at 28.7 µM]
CCNC[C@H](O)c1cccc(O)c1,,11%

# Reference: PubChem BioAssay (NCATS)
